Laboratory results: the supplement of paper PMC10849652
Targets with a hit are over-represented here; the source holds about 7,900 in all. About 0.6% of all pairs of compound and target were hits. Values without a mark were called inactive.

Assays:
Test in all cases: log2 fold change, soluble protein after heating vs DMSO (PISA); higher = thermal stabilisation; K562 cells, 10 uM, 30 min; active = over 0.2 and 3.5 SD of the protein, either way, in both replicates (recomputed)
[1] = compound: CN1CCN(CCOc2cc(OC3CCOCC3)c3c(Nc4c(Cl)ccc5c4OCO5)ncnc3c2)CC1 [saracatinib]
How it was run: (§1)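 K562 cells at 2×10^6 cells/mL were treated with 10 μM compound for 30 min. Aliquots were heated for 3 min across 48°C-58°C, pooled, and extracted in PBS with 0.5% NP-40 at 4°C; soluble protein was the supernatant after 21,000xg for 90 min. Soluble protein was quantified by TMTpro 16plex LC-MS/MS with channel sums equalised, and reported as log2 fold change in thermal stability against DMSO controls, with values from duplicates.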

[2] = compound: CN1CCN(c2nc(C3=C(c4c[nH]c5ccccc45)C(=O)NC3=O)c3ccccc3n2)CC1 [sotrastaurin]
How it was run: as §1

[3] = compound: CN1CC[C@H](c2c(O)cc(O)c3c(=O)cc(-c4ccccc4Cl)oc23)[C@H](O)C1 [alvocidib]
How it was run: as §1

[4] = compound: CN1CCc2c(c3ccccc3n2Cc2ccc(C(=O)NO)cc2)C1 [Tubastatin A]
How it was run: as §1

[5] = compound: CNC(=O)C1=CC=CC=C1NC2=NC(=NC=C2Cl)NC3=C(C=C(C=C3)N4CCOCC4)OC
How it was run: as §1

[6] = compound: CNC(=O)c1ccc(Nc2ncc(C(F)(F)F)c(NCc3nccnc3N(C)S(C)(=O)=O)n2)cc1 [defactinib]
How it was run: as §1

[7] = compound: CNCc1ccc(-c2[nH]c3cc(F)cc4c3c2CCNC4=O)cc1 [rucaparib]
How it was run: as §1

[8] = compound: CNc1nc(-c2ccc3c(N)n[nH]c3c2)cc(N2C[C@@H](C(=O)NC3CCCCC3)CC[C@H]2C)n1
How it was run: as §1

[9] = compound: COC(=O)N[C@@H](C)CNc1nccc(-c2cn(C(C)C)nc2-c2cc(Cl)cc(NS(C)(=O)=O)c2F)n1 [encorafenib]
How it was run: as §1

[10] = compound: COC(=O)[C@H](CCSC)NC(=O)C1=C(C=C(C=C1)NC[C@H](CS)N)C2=CC=CC=C2
How it was run: as §1

[11] = compound: COC1=CC=C(C=C1)CN2C=CC3=C2C=C(C=C3)C(=O)NO
How it was run: as §1

[12] = compound: CON(C)C(=O)N1N=C(c2cc(F)ccc2F)S[C@@]1(CCCN)c1ccccc1 [filanesib]
How it was run: as §1

[13] = compound: CO[C@H]1C[C@@H]2CC[C@@H](C)[C@@](O)(O2)C(=O)C(=O)N2CCCC[C@H]2C(=O)O[C@H]([C@H](C)C[C@@H]2CC[C@H](n3cnnn3)[C@H](OC)C2)CC(=O)[C@H](C)/C=C(\C)[C@@H](O)[C@@H](OC)C(=O)[C@H](C)C[C@H](C)/C=C/C=C/C=C/1C [zotarolimus]
How it was run: as §1

[14] = compound: COc1cc(C(=O)O)ccc1NC(=O)[C@@H]1N[C@@H](CC(C)(C)C)[C@](C#N)(c2ccc(Cl)cc2F)[C@H]1c1cccc(Cl)c1F [idasanutlin]
How it was run: as §1

[15] = compound: COc1cc(Nc2ncc3c(n2)-c2ccc(Cl)cc2C(c2c(F)cccc2OC)=NC3)ccc1C(=O)O [alisertib]
How it was run: as §1

[16] = compound: COc1cc2nc(-c3cc(F)ccc3O)nc(N[C@@H]3CNC[C@H]3C(C)(C)O)c2cc1OC
How it was run: as §1

[17] = compound: COc1cc2ncnc(Nc3ccc(F)c(Cl)c3)c2cc1OCCCN1CCOCC1 [gefitinib]
How it was run: as §1

[18] = compound: COc1cccc2cc(-c3nc([C@H]4CC[C@H](C(=O)O)CC4)n4ncnc(N)c34)[nH]c12
How it was run: as §1

[19] = compound: CS(=O)(=O)CCNCc1ccc(-c2ccc3ncnc(Nc4ccc(OCc5cccc(F)c5)c(Cl)c4)c3c2)o1 [lapatinib]
How it was run: as §1

[20] = compound: CS(=O)(=O)N1CCN(Cc2cc3nc(-c4cccc5[nH]ncc45)nc(N4CCOCC4)c3s2)CC1 [pictilisib]
How it was run: as §1

UniProt Q96EV2, sequence (Q96EV2 whole entry, looked up): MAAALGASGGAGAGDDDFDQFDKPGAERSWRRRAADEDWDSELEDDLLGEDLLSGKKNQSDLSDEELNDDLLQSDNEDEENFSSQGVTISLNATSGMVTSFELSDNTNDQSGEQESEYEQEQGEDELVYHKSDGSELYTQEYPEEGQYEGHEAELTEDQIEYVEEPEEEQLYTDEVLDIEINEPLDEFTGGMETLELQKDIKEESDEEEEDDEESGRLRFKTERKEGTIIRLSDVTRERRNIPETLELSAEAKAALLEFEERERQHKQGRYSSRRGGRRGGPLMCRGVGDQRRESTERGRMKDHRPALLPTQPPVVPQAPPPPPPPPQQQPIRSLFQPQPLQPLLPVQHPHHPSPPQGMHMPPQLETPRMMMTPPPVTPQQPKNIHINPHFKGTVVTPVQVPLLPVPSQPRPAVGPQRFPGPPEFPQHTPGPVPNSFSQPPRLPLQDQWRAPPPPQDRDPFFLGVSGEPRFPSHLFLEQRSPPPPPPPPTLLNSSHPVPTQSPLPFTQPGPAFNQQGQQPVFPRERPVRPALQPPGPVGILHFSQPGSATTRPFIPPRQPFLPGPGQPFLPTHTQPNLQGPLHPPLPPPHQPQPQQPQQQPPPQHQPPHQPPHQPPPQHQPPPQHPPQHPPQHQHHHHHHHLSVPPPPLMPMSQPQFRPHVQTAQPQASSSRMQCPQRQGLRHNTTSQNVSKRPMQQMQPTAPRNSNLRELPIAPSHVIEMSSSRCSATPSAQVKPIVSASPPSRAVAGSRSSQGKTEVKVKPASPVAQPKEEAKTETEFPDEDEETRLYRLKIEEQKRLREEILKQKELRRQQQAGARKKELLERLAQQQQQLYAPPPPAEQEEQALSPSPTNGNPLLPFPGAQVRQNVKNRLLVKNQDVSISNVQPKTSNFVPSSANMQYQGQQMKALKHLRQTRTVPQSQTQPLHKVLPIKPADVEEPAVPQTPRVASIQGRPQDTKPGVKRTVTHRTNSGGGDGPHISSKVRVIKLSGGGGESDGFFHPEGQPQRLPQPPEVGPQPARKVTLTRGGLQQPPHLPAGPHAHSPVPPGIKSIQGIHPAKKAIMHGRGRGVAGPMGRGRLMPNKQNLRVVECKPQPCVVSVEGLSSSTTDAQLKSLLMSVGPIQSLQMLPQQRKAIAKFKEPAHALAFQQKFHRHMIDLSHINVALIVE
UniProt Q8TC12, sequence (Q8TC12 whole entry, looked up): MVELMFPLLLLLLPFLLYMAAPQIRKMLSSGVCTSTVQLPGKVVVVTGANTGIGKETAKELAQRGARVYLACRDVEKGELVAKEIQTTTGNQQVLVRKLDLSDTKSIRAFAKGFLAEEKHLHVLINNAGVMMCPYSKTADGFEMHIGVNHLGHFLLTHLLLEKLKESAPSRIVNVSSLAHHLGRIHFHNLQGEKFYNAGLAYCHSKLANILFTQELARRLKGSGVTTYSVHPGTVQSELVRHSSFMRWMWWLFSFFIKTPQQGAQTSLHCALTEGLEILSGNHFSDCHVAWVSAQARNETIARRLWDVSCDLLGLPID
UniProt Q8WZA2, sequence (Q8WZA2 whole entry, looked up): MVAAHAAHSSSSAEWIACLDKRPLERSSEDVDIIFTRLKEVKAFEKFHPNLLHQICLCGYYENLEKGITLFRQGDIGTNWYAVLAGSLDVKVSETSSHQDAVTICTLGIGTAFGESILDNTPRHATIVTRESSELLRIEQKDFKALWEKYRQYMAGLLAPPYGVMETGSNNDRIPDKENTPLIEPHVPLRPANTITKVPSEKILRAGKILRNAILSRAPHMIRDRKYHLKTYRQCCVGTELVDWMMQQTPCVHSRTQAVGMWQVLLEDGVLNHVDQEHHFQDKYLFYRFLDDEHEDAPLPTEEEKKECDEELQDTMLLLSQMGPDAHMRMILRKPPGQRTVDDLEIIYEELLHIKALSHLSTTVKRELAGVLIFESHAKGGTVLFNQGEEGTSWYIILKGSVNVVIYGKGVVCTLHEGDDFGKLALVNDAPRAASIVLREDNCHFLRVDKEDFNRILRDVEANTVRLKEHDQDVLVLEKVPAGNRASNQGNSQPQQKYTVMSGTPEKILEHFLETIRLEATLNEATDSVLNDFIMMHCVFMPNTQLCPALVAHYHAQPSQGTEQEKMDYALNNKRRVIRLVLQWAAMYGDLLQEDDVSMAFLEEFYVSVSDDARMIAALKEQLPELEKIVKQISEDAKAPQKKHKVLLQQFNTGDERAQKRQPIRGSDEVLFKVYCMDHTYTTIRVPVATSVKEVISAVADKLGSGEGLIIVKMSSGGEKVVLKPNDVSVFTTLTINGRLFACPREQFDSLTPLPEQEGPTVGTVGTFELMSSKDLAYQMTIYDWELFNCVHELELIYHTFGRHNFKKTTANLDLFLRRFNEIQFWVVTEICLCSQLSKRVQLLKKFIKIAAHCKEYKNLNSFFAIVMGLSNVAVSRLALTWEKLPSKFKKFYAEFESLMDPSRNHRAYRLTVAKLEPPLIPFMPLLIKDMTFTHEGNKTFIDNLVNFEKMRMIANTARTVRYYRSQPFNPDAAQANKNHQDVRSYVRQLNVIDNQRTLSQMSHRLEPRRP
UniProt O95486, sequence (O95486 whole entry, looked up): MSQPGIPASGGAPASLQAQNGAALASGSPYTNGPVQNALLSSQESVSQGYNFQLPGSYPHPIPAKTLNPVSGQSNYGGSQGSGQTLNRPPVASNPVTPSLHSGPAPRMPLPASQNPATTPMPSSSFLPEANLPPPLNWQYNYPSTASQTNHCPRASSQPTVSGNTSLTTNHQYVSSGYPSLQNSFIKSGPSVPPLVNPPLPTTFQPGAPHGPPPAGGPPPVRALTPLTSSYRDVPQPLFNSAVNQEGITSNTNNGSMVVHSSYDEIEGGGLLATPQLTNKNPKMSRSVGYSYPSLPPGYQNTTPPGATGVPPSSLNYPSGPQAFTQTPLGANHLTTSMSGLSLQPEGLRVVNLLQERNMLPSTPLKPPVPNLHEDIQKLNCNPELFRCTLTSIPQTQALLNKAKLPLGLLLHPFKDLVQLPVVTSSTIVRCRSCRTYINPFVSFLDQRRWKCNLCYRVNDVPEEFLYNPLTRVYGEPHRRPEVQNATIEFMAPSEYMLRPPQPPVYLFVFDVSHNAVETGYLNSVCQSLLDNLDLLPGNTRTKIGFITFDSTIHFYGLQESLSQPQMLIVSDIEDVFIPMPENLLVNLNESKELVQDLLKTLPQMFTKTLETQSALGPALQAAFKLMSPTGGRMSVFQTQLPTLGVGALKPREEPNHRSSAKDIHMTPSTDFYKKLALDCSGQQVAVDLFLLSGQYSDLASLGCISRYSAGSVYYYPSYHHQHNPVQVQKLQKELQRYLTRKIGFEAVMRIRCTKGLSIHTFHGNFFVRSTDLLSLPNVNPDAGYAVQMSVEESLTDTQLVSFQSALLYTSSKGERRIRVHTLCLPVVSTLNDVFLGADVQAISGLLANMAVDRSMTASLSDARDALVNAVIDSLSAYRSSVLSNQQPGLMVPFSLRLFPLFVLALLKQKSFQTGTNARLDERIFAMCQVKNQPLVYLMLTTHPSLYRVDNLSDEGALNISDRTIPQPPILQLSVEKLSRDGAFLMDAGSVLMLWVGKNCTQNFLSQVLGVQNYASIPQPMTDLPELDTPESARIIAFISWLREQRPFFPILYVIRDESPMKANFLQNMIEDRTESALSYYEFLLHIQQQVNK
UniProt Q9NTZ6, sequence (Q9NTZ6 whole entry, looked up): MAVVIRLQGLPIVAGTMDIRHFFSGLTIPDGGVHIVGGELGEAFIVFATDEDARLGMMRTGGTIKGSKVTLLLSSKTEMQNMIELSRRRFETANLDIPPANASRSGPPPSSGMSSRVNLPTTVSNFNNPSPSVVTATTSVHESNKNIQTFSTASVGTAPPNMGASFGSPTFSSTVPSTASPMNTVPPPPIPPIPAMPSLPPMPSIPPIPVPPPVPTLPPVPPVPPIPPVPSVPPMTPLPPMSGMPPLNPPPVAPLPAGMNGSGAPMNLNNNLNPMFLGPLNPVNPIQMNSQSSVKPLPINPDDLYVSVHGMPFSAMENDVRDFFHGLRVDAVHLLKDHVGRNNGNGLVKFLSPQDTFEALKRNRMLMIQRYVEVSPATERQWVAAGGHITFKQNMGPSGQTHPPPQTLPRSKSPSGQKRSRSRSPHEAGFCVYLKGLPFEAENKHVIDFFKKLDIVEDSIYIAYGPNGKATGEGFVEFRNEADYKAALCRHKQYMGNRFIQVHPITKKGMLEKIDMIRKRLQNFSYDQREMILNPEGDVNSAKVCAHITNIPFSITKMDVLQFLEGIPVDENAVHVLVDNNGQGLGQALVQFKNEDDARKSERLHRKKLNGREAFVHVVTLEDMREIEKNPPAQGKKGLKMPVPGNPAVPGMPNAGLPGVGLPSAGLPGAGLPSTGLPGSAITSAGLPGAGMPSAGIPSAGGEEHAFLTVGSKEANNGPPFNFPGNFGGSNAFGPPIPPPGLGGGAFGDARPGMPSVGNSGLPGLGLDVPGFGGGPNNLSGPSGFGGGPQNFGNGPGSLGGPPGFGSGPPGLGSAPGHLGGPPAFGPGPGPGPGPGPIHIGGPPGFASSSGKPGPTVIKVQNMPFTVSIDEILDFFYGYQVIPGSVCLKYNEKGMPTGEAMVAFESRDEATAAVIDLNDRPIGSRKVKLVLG
UniProt Q15758, sequence (Q15758 whole entry, looked up): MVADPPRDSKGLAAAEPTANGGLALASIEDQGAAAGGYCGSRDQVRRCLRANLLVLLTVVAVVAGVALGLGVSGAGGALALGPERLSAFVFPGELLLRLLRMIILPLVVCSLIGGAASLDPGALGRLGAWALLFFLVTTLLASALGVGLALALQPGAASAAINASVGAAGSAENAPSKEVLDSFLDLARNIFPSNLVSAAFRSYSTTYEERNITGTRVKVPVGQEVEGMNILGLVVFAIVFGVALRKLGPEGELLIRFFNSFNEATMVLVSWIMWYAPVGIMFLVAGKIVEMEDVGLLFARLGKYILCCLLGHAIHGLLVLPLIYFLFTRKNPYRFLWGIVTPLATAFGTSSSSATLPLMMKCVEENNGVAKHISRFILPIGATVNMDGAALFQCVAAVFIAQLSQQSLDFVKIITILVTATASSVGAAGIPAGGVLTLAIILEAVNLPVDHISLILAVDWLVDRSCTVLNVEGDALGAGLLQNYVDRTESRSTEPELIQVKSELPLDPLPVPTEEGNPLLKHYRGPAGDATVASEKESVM

Target	log2 fold change [1]	log2 fold change [2]	log2 fold change [3]	log2 fold change [4]	log2 fold change [5]	log2 fold change [6]	log2 fold change [7]	log2 fold change [8]	log2 fold change [9]	log2 fold change [10]	log2 fold change [11]	log2 fold change [12]	log2 fold change [13]	log2 fold change [14]	log2 fold change [15]	log2 fold change [16]	log2 fold change [17]	log2 fold change [18]	log2 fold change [19]	log2 fold change [20]
RBM12 (UniProt Q9NTZ6)	-0.04	-0.12	-0.191	0.074	0.008	-0.27	-0.109	-0.02	0.061	-0.052	0.112	-0.033	0.021	-0.039	0.023	-0.014	0.032	0.023	-0.012	-0.019
RBM33 (UniProt Q96EV2)	0.071	-0.017	-0.177	0.007	-0.021	-0.273 (active)	-0.017	-0.044	0.02	0.03	0.134	0.013	0.03	0.042	-0.031	-0.078	0.035	-0.028	0.008	-0.044
RPS21 (UniProt P63220)	-0.017	0.005	0.104	0.246	0.039	0.052	-0.039	-0.001	0.021	0.027	-0.033	0.086	-0.021	0.031	-0.069	0.04	0.002	-0.022	-0.027	-0.01
SERINC3 (UniProt Q13530)	0.002	0.119	0.134	-0.06	-0.043	-0.016	0.006	-0.216	-0.017	-0.065	-0.015	-0.222	-0.062	0.136	0	-0.17	-0.069	0.042	-0.181	0.181
RDH11 (UniProt Q8TC12)	-0.121	-0.019	-0.028	0.003	0.136	0.001	0.113	0.019	0.094	-0.086	0.087	-0.046	0.093	0.032	-0.01	-0.333	0.071	0	0.03	0.241
RBM8A (UniProt Q9Y5S9)	0.011	-0.002	0.188	0.045	-0.032	0.075	-0.043	-0.006	0.025	0.012	-0.061	0.028	-0.018	-0.01	-0.024	0.094	0.038	-0.029	-0.028	-0.013
RPS13 (UniProt P62277)	-0.149	0	0.287	0.106	0.097	0.339	0.261	0.111	0.137	0.031	-0.132	0.394	0.015	0.145	-0.164	-0.012	-0.051	-0.316	0.117	-0.226
RSRC2 (UniProt Q7L4I2)	0.015	0.049	0.055	-0.055	-0.125	-0.048	-0.004	-0.016	-0.005	0.024	0.033	0.066	-0.002	0.048	-0.102	0.034	0.005	0.022	-0.021	0.011
RAB33B (UniProt Q9H082)	0.158	0.057	0.038	0.013	-0.01	-0.005	0.035	-0.031	0	0.032	-0.104	-0.018	-0.073	0.036	0.035	0.039	0.037	0.087	0.046	0.106
RPS16 (UniProt P62249)	-0.085	0.004	0.193	0.05	0.108	0.185	0.126	0.056	0.033	0.004	-0.117	0.092	0.025	0.093	-0.167	-0.027	-0.014	-0.199	0.046	-0.162
RPS12 (UniProt P25398)	-0.014	-0.023	0.123	0.017	0.049	0.092	0.12	-0.008	0.02	0.015	-0.009	0.018	-0.026	0.048	-0.17	-0.057	-0.02	-0.159	0.062	-0.033
SASH1 (UniProt O94885)	-0.081	-0.043	-0.035	0.04	-0.019	-0.064	0.03	-0.015	0.013	-0.022	-0.059	-0.074	-0.04	-0.05	0.009	-0.161	0.015	-0.015	-0.013	0.073
SEC24A (UniProt O95486)	0.002	-0.055	-0.071	0.03	0.032	-0.013	0.002	-0.033	0.091	-0.009	0.029	-0.083	0.033	-0.087	-0.002	-0.004	-0.028	-0.016	-0.021	-0.077
SLC1A5 (UniProt Q15758)	0	0.064	-0.027	-0.023	-0.09	-0.01	-0.015	0.033	-0.045	0.058	-0.048	0.071	-0.052	0.031	-0.126	0.058	0.023	0.095	-0.01	0.024
SAMD4B (UniProt Q5PRF9)	-0.349	-0.036	-0.059	0.167	-0.132			0.096			0.075	0.139	0.072			0.14	0.146		-0.036	-0.044
RAPGEF4 (UniProt Q8WZA2)	0.045	-0.033	0.04	0.333	-0.114	-0.057	-0.063	0.083	0.059	-0.123	0.549	0.053	-0.078	0.021	-0.145			0.187		
